Screening data (PubChem BioAssay)
SMN2 splice enh – enhancers of SMN2 splice variant expression; HEK293 SMN2-luciferase splicing reporter, luminescence, 30-36 h; Potency, µM (titrated, usually from 46.1 µM), for inactives: top-dose activity change, positive = activation, usual class: activators; actives 2.8% (n = 210,000); further: % of control where 0% means no effect; nearly all actives have a fitted effect of over 55% in size
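HEK293 cells carry an SMN2 minigene-luciferase reporter in which exon 7 inclusion puts luciferase in frame. Cells were seeded at 2000 cells/well, attached for 10-12 hours, then exposed to compounds for 30-36 hours at 37C before ONE-Glo luminescence.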
NPC1 promoter act – activators of NPC1 promoter | Huh7 NPC1 promoter luciferase reporter, 24 h | Potency, µM (titrated, usually from 9.22 µM), without a hit: at the top dose activation, usual class: activators | actives 2.4% (n = 320,000) | AID 485313; further: % of control where 0% means no effect; nearly all actives have a fitted effect of over 60% in size
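Luminescence read-out of NPC1 promoter-driven luciferase in stably transfected Huh7 cells; compounds delivered in DMSO and left 24 h at 37C, 5% CO2, qHTS titration format.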
ELG1 genotox – genotoxicity induction in ELG1-luciferase HEK293T cells; actives 1.3% (n = 330,000); HEK293T ELG1-luciferase reporter, luminescence, 16 h; AID 504466; Potency, µM (series often up to 46 µM), inactives show at the highest dose activity change, positive = activation, most hits filed as activators; further: % of control where 0% means no effect; nearly all actives have a fitted effect of over 60% in size
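Cells (2,000/well) expressing the ELG1-luciferase fusion are dosed by pin tool and kept 16 hr at 37 °C, 5% CO2. Signal comes from ONE-Glo luciferase reagent after 30 min at room temperature.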
FLuc counter – counter-screen for miR-21 project: firefly luciferase inhibitors or activators; P08659; AID 588342; actives 6.9% (n = 360,000); Potency, µM (top dose mostly 57.5 µM), without a hit: at the highest dose activity change, negative = inhibition, usual class: inhibitors; purified FLuc, Km substrates, luminescence inhibition;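 further: plate controls were vehicle for no effect and reference inhibitor for full effect; nearly all actives have a fitted effect of over 55% in size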
Target sequence (P08659 whole entry, looked up): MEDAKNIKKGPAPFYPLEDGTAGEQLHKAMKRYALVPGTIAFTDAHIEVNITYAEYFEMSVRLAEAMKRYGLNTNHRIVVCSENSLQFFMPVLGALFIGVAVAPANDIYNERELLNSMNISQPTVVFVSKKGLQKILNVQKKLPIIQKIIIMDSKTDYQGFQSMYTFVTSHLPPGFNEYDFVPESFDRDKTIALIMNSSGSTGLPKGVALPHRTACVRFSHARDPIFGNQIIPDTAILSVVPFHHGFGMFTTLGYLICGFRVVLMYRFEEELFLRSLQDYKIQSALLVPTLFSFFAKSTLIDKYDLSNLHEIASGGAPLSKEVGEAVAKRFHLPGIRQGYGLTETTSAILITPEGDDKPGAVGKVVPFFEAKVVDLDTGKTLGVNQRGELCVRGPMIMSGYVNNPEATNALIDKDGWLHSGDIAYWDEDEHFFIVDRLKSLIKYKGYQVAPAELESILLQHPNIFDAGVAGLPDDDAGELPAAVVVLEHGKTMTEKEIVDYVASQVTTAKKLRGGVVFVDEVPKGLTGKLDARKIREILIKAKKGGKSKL
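Purified P. pyralis luciferase (10nM final) with 10uM D-luciferin and 10uM ATP (Km levels) in 50mM Tris acetate pH 7.5, 10mM Mg acetate, 0.01% Tween-20, 0.05% BSA; qHTS 6-point titration, ~60 µM downward; luminescence read.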
Rab9 promoter act – Rab9 promoter activation; actives 2.8% (n = 320,000); Potency, µM (top dose mostly 9.22 µM), for the others: at the top dose activation, negative = inhibition, hits mostly activators; Huh7 Rab9 promoter-luciferase reporter, luminescence, 24 h; further: % of control where 0% means no effect; nearly all actives have a fitted effect of over 60% in size
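Quantitative HTS format; Huh7 Rab9-luciferase reporter cells (1500/well) receive compound 2 h post-plating, incubate 24 h at 37 °C, then get luciferase reagent for 10 min before luminescence reading.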
ELG1 DNA repair – inhibitors of ELG1-dependent DNA repair in HEK293T cells. HEK293T ELG1-luciferase reporter, luminescence, 16 h; DNA damage induced by 5-fluorouridine. Potency, µM (highest dose often 46.1 µM), inactives show at the highest dose activity change, negative = inhibition, most hits filed as inhibitors. actives 2.3% (n = 330,000); further: on the % scale 0 is the no-effect control and ±100 the full control effect; nearly all actives have a fitted effect of over 55% in size
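Reporter activity after DNA damage by 5-fluorouridine is monitored. Compound-treated cells incubate 16 hr at 37 °C, then ONE-Glo is added for 30 min before luminescence reading.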
* marks the source's active call; other numbers are inactive results; u = inconclusive; x = no result given; ! = not active in a repeat. This is a sample that favours compounds with a hit; in the whole collection about 9.4% have one here. The call rests on the fitted dose curve; in most records, active means well fitted curve in the direction sought with a large enough effect; inconclusive means small, poorly fitted or top-dose-only effect, or another doubt; inactive means no such curve, though single readings can be large; an effect the other way counts as inactive or inconclusive. Potency means the concentration at half of the fitted maximal effect.

SMILES | SMN2 splice enh | NPC1 promoter act | ELG1 genotox | FLuc counter | Rab9 promoter act | ELG1 DNA repair
CCOc1ccc(/C=C2\SC(=S)N(Nc3ccccc3)C2=O)cc1OC | -2% | -1% | 12% | 11µM* | -6% | u
O=C(Nc1ccn(C2CC(OC(=O)c3ccccc3)C(CO)O2)c(=O)n1)c1ccccc1 (configuration not stated) | -8% | 1% | -4% | 0% | 3% | u
COc1cccc(-c2nc3c(C#N)c[nH]n3c2NC2CCCCC2)c1 | x | x | x | 5% | x | x
COc1ccc2oc(=Nc3cccc(F)c3)c(C(N)=O)cc2c1 | -5% | -10% | 2% | 0% | 2% | -10%
CCC1(c2ccc(Cl)cc2)NC(=O)N(Cc2ccc(C(=O)OC)cc2)C1=O (configuration not stated) | -40% | -8% | -3% | -3% | -10% | 21µM*
O=S(=O)(NCC(c1ccco1)S(=O)(=O)c1cccs1)c1ccc(F)c(C(F)(F)F)c1 (configuration not stated) | x | x | x | -12% | x | x
CCOc1[nH]c(/N=C/c2ccco2)c(C#N)c1C#N | -17% | 2% | 1% | u | -1% | -19%
CCOc1ccc(-c2nc(-c3cccnc3)no2)cc1 | 1µM* | 0.63µM* | u | 0.95µM* | 0.56µM* | u
Cc1cc(C)cc(NC(=O)N2CCC(CN3CCc4ccccc4C3)CC2)c1 | x | x | x | -3% | x | x
Cc1cccc2nc(-c3ccccc3)nc(N[C@@H](CO)c3ccccc3)c12 | -102% | 0% | -12% | 0% | -4% | 9.2µM*
COc1ccc(C(=O)Nc2ccc(N3CCN(C(=O)c4cccs4)CC3)cc2)cc1Br | x | -6% | -14% | 1% | -14% | 13µM*
Cc1nc2ccc(N)cc2s1 | u | 6% | 6% | 5% | -7% | 2%
COc1ccc(-c2cc3c(=O)n(CC(=O)Nc4cc(C)ccc4C)ccn3n2)cc1 | x | x | x | 3% | x | x
Cc1ccc(Cl)cc1NC(=O)c1ccc(-c2nc(CSc3ccccc3)c(C)o2)cc1 | x | x | x | -3% | x | x
CCn1cc2nc(SCC(=O)Nc3ccccc3C(F)(F)F)n(Cc3ccc(C)cc3)c(=O)c2n1 | -4% | x | x | -13% | x | x
NC(=O)c1nnn(-c2ccccc2)c1N | 6% | -1% | -1% | -1% | 0% | 1%
Cc1nc(SCCC(=O)O)c2cc(-c3ccccc3)sc2n1 | x | -7% | 15% | 0.67µM* | -12% | u
Cc1cc(N2CCC(C)CC2)nc2ccc(NC(=O)CCC(=O)N3CCN(c4ccccc4F)CC3)cc12 | -12% | x | x | 4.8µM* | x | x
C/C(CC(=O)Nc1ccccc1-c1ccccc1)=N\NC(=O)COc1ccc(C)cc1Br | -11% | 15% | 23µM* | -11% | 22% | 0%
COC(=O)Cc1csc(Nc2ccccc2Cl)n1 | u | u | u | 19µM* | 3.5µM* | u
O=C(N/N=C/c1ccccn1)c1c[nH]c2ccccc12 | x | 2µM* | u | 8.5µM* | 2.8µM* | u
CCc1nnc(SC(CC)C(=O)Nc2cccc(OC)c2)c2cc3oc(C)cc3n12 (configuration not stated) | x | x | x | 4% | x | x
Cc1ccc(CNc2ncnc3c2c(-c2ccccc2)cn3-c2ccccc2)cc1 | x | x | x | 4% | x | x
Nc1[nH]n2c(=O)cc(-c3ccccc3)nc2c1N=Nc1ccc(S(N)(=O)=O)cc1 | x | -3% | 0% | 9.5µM* | -15% | 9%
